# Data published in the supplement of paper PMC10849652.
# The full data set covers some 7,900 targets. This sample favours those with a hit. About 0.6% of all pairs of compound and target were hits. Values without a mark were called inactive.
# Legend:
# Experiment in all cases: log2 fold change, soluble protein after heating vs DMSO (PISA); higher = thermal stabilisation; K562 cells, 10 uM, 30 min; active = over 0.2 and 3.5 SD of the protein, either way, in both replicates (recomputed)
# saracatinib = compound: CN1CCN(CCOc2cc(OC3CCOCC3)c3c(Nc4c(Cl)ccc5c4OCO5)ncnc3c2)CC1 [saracatinib]
# Method in brief: (§1)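 Soluble protein was quantified by TMTpro 16plex LC-MS/MS after channel sums were equalised. It was obtained as the supernatant after 21,000xg for 90 min from pooled aliquots of K562 cells (2×10^6 cells/mL, 10 μM compound, 30 min) heated for 3 min across 48°C-58°C and extracted in PBS with 0.5% NP-40 at 4°C. Thermal stability values are relative to control samples and come from duplicates. They are given as log2 fold changes.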
# sotrastaurin = compound: CN1CCN(c2nc(C3=C(c4c[nH]c5ccccc45)C(=O)NC3=O)c3ccccc3n2)CC1 [sotrastaurin]
# Method in brief: as §1
# alvocidib = compound: CN1CC[C@H](c2c(O)cc(O)c3c(=O)cc(-c4ccccc4Cl)oc23)[C@H](O)C1 [alvocidib]
# Method in brief: as §1
# Tubastatin A = compound: CN1CCc2c(c3ccccc3n2Cc2ccc(C(=O)NO)cc2)C1 [Tubastatin A]
# Method in brief: as §1
# [1] = compound: CNC(=O)C1=CC=CC=C1NC2=NC(=NC=C2Cl)NC3=C(C=C(C=C3)N4CCOCC4)OC
# Method in brief: as §1
# defactinib = compound: CNC(=O)c1ccc(Nc2ncc(C(F)(F)F)c(NCc3nccnc3N(C)S(C)(=O)=O)n2)cc1 [defactinib]
# Method in brief: as §1
# rucaparib = compound: CNCc1ccc(-c2[nH]c3cc(F)cc4c3c2CCNC4=O)cc1 [rucaparib]
# Method in brief: as §1
# [2] = compound: CNc1nc(-c2ccc3c(N)n[nH]c3c2)cc(N2C[C@@H](C(=O)NC3CCCCC3)CC[C@H]2C)n1
# Method in brief: as §1
# encorafenib = compound: COC(=O)N[C@@H](C)CNc1nccc(-c2cn(C(C)C)nc2-c2cc(Cl)cc(NS(C)(=O)=O)c2F)n1 [encorafenib]
# Method in brief: as §1
# [3] = compound: COC(=O)[C@H](CCSC)NC(=O)C1=C(C=C(C=C1)NC[C@H](CS)N)C2=CC=CC=C2
# Method in brief: as §1
# Sequence of UniProt Q96HA1 (Q96HA1 whole entry, looked up): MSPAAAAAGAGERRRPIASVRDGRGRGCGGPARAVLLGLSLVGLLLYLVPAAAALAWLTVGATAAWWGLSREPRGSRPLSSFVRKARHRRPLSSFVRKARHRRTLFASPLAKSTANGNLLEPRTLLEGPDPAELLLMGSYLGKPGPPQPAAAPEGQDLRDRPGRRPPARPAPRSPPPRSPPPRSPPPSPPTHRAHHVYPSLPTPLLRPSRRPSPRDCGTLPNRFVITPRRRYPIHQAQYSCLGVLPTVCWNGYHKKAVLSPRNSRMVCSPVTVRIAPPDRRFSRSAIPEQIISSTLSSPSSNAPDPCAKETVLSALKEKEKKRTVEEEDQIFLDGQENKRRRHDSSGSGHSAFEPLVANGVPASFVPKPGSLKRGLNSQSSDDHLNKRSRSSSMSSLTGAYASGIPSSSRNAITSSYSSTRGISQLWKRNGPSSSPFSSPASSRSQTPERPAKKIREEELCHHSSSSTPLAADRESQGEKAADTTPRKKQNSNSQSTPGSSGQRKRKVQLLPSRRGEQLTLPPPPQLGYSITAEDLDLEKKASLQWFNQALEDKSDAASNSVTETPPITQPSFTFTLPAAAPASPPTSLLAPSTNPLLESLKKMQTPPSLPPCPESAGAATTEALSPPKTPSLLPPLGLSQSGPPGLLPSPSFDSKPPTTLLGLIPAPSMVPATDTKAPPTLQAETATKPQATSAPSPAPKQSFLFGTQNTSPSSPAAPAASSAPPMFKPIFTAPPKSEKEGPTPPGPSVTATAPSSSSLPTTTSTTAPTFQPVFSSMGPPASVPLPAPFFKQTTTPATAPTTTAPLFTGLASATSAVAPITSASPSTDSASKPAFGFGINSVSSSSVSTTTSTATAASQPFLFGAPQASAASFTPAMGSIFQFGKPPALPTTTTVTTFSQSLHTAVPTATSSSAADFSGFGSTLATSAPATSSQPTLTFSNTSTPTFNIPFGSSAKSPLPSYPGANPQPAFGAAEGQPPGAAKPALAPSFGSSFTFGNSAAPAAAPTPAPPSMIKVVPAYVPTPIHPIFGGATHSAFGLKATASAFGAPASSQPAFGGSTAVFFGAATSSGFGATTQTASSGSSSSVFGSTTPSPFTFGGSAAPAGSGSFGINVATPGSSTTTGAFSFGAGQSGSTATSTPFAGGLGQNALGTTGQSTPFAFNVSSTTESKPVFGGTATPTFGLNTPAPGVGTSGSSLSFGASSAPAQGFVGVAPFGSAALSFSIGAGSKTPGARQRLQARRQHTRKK
# Sequence of UniProt Q8NEB9 (Q8NEB9 whole entry, looked up): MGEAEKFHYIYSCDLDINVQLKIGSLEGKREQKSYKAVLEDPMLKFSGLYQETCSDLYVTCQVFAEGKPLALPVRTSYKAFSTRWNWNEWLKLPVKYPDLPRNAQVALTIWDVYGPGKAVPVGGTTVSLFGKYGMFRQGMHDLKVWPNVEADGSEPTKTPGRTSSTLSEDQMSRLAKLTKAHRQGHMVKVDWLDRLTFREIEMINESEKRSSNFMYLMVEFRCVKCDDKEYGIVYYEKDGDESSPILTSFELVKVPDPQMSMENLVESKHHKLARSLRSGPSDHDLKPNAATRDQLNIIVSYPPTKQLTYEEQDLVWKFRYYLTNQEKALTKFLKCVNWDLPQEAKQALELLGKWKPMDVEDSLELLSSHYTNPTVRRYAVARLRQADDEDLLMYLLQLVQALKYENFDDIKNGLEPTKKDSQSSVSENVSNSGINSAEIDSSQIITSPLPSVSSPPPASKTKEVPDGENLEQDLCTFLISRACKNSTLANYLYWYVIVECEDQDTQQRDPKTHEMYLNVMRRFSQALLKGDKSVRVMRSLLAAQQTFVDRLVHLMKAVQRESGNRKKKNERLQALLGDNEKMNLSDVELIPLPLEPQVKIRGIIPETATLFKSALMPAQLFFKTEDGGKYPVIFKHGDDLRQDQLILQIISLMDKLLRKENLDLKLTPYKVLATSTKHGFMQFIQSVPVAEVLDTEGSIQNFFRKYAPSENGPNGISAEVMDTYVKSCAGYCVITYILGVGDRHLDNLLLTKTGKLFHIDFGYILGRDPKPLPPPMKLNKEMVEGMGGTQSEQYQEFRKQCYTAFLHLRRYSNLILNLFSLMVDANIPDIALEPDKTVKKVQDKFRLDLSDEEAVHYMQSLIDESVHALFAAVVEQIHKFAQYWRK
# Sequence of UniProt Q8N165 (Q8N165 whole entry, looked up): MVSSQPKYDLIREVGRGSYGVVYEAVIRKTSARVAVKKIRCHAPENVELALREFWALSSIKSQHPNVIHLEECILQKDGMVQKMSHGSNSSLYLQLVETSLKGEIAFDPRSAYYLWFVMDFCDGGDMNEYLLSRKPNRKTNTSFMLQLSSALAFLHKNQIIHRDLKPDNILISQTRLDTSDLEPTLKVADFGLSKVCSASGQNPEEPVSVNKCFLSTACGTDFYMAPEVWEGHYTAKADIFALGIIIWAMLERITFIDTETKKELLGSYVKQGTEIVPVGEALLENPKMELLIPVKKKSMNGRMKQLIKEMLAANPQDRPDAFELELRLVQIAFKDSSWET
# Sequence of UniProt Q8NCC3 (Q8NCC3 whole entry, looked up): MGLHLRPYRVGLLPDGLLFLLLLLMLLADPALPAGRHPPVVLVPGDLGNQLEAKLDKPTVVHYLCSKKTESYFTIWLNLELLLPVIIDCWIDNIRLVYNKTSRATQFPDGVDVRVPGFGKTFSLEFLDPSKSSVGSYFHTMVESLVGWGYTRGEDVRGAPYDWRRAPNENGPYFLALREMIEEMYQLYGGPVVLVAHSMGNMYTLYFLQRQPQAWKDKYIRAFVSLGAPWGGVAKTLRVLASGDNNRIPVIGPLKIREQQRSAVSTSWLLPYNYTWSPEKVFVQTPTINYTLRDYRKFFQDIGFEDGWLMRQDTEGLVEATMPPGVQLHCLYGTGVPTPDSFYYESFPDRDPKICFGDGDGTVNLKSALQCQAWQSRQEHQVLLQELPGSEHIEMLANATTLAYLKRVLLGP
# Sequence of UniProt P49642 (P49642 whole entry, looked up): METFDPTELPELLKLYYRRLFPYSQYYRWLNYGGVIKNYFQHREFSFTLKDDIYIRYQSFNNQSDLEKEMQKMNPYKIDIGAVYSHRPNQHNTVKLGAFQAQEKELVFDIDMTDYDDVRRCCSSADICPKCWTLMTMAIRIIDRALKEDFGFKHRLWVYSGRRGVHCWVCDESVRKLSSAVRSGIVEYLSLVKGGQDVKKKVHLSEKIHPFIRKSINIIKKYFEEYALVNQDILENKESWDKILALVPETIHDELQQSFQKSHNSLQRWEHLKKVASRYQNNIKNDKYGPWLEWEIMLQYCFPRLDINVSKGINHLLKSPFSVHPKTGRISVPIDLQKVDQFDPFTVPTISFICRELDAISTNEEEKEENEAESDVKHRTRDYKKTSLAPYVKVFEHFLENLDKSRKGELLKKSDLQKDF
# Sequence of UniProt Q9Y3E5 (Q9Y3E5 whole entry, looked up): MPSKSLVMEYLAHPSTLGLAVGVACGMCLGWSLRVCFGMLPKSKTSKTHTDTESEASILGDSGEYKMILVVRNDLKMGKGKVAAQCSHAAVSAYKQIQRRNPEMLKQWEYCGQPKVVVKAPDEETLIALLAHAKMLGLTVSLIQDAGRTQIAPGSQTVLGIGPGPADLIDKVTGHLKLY
# Sequence of UniProt P49585 (P49585 whole entry, looked up): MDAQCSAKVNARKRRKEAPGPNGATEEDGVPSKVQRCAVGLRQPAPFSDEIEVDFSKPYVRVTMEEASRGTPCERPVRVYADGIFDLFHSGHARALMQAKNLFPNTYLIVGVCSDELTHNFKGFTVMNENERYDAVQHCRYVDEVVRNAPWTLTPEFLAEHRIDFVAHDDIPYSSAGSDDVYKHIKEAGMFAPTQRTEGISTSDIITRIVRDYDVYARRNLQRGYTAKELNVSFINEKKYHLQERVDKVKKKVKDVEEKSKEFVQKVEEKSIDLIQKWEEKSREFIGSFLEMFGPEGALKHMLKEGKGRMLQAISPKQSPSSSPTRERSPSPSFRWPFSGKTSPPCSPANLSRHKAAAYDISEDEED
# Sequence of UniProt Q9H814 (Q9H814 whole entry, looked up): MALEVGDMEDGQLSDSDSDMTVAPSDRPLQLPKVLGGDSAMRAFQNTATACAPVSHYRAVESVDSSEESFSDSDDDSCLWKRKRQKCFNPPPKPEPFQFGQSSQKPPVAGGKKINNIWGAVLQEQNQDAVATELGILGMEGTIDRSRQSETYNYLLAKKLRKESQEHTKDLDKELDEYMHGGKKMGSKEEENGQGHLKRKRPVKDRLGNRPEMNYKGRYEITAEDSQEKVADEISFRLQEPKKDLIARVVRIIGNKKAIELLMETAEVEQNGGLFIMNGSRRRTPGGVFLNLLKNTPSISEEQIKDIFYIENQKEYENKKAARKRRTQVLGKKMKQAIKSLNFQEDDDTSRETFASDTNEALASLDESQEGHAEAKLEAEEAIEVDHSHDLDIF
# Sequence of UniProt Q5JVF3 (Q5JVF3 whole entry, looked up): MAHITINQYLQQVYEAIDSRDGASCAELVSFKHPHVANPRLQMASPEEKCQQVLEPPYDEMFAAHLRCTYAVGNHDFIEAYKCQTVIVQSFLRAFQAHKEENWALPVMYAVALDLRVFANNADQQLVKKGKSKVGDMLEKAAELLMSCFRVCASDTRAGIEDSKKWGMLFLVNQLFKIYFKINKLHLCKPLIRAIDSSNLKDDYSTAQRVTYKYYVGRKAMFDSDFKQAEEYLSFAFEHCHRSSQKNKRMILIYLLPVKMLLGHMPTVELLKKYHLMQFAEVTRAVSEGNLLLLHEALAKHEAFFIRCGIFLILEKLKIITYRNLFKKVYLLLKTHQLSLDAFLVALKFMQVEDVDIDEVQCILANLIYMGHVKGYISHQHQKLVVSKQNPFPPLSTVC
Target,log2 fold change (saracatinib),log2 fold change (sotrastaurin),log2 fold change (alvocidib),log2 fold change (Tubastatin A),log2 fold change [1],log2 fold change (defactinib),log2 fold change (rucaparib),log2 fold change [2],log2 fold change (encorafenib),log2 fold change [3]
PRIM1 (UniProt P49642),-0.109,-0.111,-0.007,0.042,0.116,-0.107,0.084,0.051,0.153,-0.082
PIKFYVE (UniProt Q9Y2I7),-0.001,-0.081,-0.175,-0.032,0.009,-0.033,0.068,-0.106,0.099,-0.025
PCID2 (UniProt Q5JVF3),-0.164,-0.22,0.012,0.006,-0.033,-0.281,0.051,0.008,-0.036,-0.101
PDIK1L (UniProt Q8N165),-0.062,0.019,-0.087,0.063,0.192,0.014,0.111,-0.064,-0.022,-0.115
PCYT1A (UniProt P49585),-0.014,-0.105,-0.254,0.013,0.032,-0.186,-0.127,-0.097,-0.001,-0.02
POM121 (UniProt Q96HA1),-0.043,-0.024,0.023,0.083,0.126,0.045,0.069,0,0.075,-0.002
PIK3C3 (UniProt Q8NEB9),-0.007,-0.039,0.044,0.027,-0.003,-0.012,0.25,0.002,0.05,-0.018
PSMD6 (UniProt Q15008),-0.044,-0.035,0.056,0.025,0.013,0.046,0.051,0.062,0.056,-0.021
PTDSS1 (UniProt P48651),-0.011,0.006,0.129,0.048,-0.065,0.13,0.292,0.07,0.224,0.01
PHAX (UniProt Q9H814),0.013,0.001,-0.15,0.003,-0.028,-0.138,-0.031,-0.037,-0.034,0.037
PTRH2 (UniProt Q9Y3E5),-0.008,0.027,-0.09,-0.052,0.148,-0.009,-0.002,-0.051,0.017,0
PLA2G15 (UniProt Q8NCC3),-0.052,-0.095,0.028,0.036,0.065,0.012,-0.064,-0.036,0.176,-0.018
PKN1 isoform 2 (UniProt Q16512),-0.018,-0.645 (active),-0.048,0.026,-0.088,-0.121,0.022,0.026,0.024,-0.014
